Assay outcomes: PubChem BioAssay, The Scripps Research Institute Molecular Screening Center
GAA850 FXN act: FXN promoter activators, primary screen, cell-based, luciferase luminescence, HEK293 lucGAA850 | activation, % at 6 µM | AID 540364, 2011 | 0.56% of 360,000 active | HEK293 lucGAA850 FXN promoter luciferase reporter, 24 h; percent of 10 µM SAHA response;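 active = activation above the average of all compounds screened plus 3 SD, cutoff fixed separately per campaign, cut at about 7.5% in these data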;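 note: 0% = DMSO wells and 100% = 10 µM SAHA wells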
ssDAF-12 act: S. stercoralis DAF-12 nuclear receptor activators, primary screen, cell-based, luminescence, HEK293, GRIP1 co-expression, lit1-tk-luc | AID 652126, 2013 | HEK293 ssDAF-12/GRIP1 lit1-tk-luc reporter; % of 3 µM dafachronic acid response | 1% of 370,000 active | activation, % at 6.8 µM | Nuclear hormone receptor DAF-12 (Strongyloides stercoralis);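 active = activation above the mean over all tested compounds plus 3 SD, cut at about 0.9% in these data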;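 note: 0% = DMSO-only wells and 100% = 3 µM delta7-dafachronic acid wells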
DAX1 inh-1: DAX1 (NR0B1) inhibitors, primary screen, cell-based, HEK293, Gal4-DAX1, luciferase luminescence; HEK293 Gal4-DAX1 luciferase reporter; inhibition, % at 6.75 µM; 0.99% of 340,000 active; AID 504766, 2011;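 active = inhibition above the mean over all tested compounds plus 3 SD, cut at about 4.2% in these data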;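 note: 0% = DAX1-transfected cells with DMSO and 100% = empty-vector control cells with DMSO; inhibition shows as a rise in luminescence from relieved DAX1 repression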
Target sequence (P51843 207-470 limits assumed): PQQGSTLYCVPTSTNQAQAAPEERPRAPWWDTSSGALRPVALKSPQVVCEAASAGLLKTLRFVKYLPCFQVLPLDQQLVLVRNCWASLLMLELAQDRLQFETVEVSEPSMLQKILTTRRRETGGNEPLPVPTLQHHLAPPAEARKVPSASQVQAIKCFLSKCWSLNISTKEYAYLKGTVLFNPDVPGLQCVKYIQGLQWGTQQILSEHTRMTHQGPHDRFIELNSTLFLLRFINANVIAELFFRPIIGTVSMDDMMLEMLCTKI
hcDAF-12 act: H. contortus DAF-12 nuclear receptor activators, primary screen, cell-based, luminescence, HEK293, lit1-tk-luc reporter; HEK293 hcDAF-12 lit1-tk-luc reporter; 0% DMSO, 100% Δ7-dafachronic acid; activation, % at 6.8 µM; 1.4% of 370,000 active; AID 652067, 2013;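 active = activation above the mean of all tested compounds plus 3 SD, cut at about 5.5% in these data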;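 note: 100% = response to 3 µM Δ7-dafachronic acid high control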
hgDAF-12 ag: H. glycines DAF-12 receptor agonists, primary screen, cell-based, luminescence, HEK293, GAL4 fusion, UAS-luciferase; Nuclear hormone receptor DAF-12 (Heterodera glycines), GAL4 fusion; HEK293 GAL4-hgDAF12 UAS-luciferase reporter, agonist luminescence; normalized to butyrate control; activation, % at 6.8 µM; 1.8% of 370,000 active;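 active = activation above a cutoff set at the mean of all screened compounds plus 3 SD, cut at about 10% in these data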;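 note: 0% = DMSO wells and 100% = sodium butyrate wells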
DAX1 inh-2: DAX1 (NR0B1) inhibitors on StAR promoter, primary screen, cell-based, luminescence, SF-1 (NR5A1), full-length DAX-1; HEK293T StAR-luciferase reporter, SF-1/DAX-1 repression relief; inhibition, % at 6.8 µM; 1.1% of 370,000 active; AID 652010, 2013;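 active = inhibition above the mean over all tested compounds plus 3 SD, cut at about 3.6% in these data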;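 note: 0% = DAX-1 cells with DMSO and 100% = cells lacking DAX-1 with DMSO; higher inhibition means more luminescence from relief of DAX-1 repression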
LXRb hcDAF ctr: LXR agonists, Gal4 luciferase reporter, confirmation, counter-screen for hcDAF-12 agonist project, cell-based, luminescence, HEK293, H. contortus campaign. shares compounds with hcDAF-12 act. HEK293 Gal4-LXR tk-luc reporter, 24 h; normalized: DMSO 0%, positive control 100%. activation, % at 6.8 µM. 3,400 tested, under 10 active. AID 743027, 2013;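 active = mean percent activation of the reporter above a cutoff set as the average over tested compounds plus their standard deviation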
hcDAF12 ag: H. contortus DAF-12 receptor agonists, confirmation, cell-based, luminescence, HEK293, lit1-tk-luc, triplicate. HEK293 hcDAF-12 lit1-tk-luc reporter; % of Δ7-dafachronic acid response. 61% of 3,400 active. shares compounds with hcDAF-12 act. activation, % at 6.8 µM;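 active = mean activation across triplicate tests above the threshold derived from the earlier primary screen, cut at about 5.5% in these data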;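 note: 0% = DMSO only wells and 100% = 3 µM Δ7-dafachronic acid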
* hit, by the source's call; · = no result shown. Rows were chosen to be rich in hits. Some 4.5% of all compounds tested hit in one or more screens of this group.

SMILES	GAA850 FXN act	ssDAF-12 act	DAX1 inh-1	hcDAF-12 act	hgDAF-12 ag	DAX1 inh-2	LXRb hcDAF ctr	hcDAF12 ag
CCOC(=O)[C@@]12CCC3=C1N(CCC3)C(=O)[C@H](CC(=O)N1CCC(c3ccccc3)CC1)C2	·	-0.4	·	-0.5	0.3	-2.4	·	·
Cc1nnc(NC(=O)c2ccc3ccccc3n2)s1	2.3	0.2	2.2	7.6*	5.2	4.3*	1.0	9.1*
COc1ccc2c3c([nH]c2c1)C1CC2C(CC(O)C(OC)C2C(=O)O)CN1CC3 (stereo not given)	3.0	-0.9	2.1	7.0*	2.8	0.0	-0.5	-0.5
COc1cccc(NC(=O)C(c2ccccc2)N2CCNC(=O)C2)c1 (stereo not given)	-0.5	·	-0.9	·	·	·	·	·
CC(C)Sc1nsc2nc(=O)c(/C=C3\C=Nc4ccccc43)c(N)n12	0.8	-1.0	1.6	-0.9	5.5	-0.4	·	·
COc1ccccc1C(=O)Nc1ccc2c(c1)OCO2	3.7	1.6*	2.0	8.0*	9.4	3.5	1.1	10.2*
CC(C)=CC(=O)Nc1ccccc1C(N)=O	1.2	-1.4	0.0	-0.8	1.9	0.3	·	·
CCOC(=O)c1c(C)oc2c1c1c(c3ccccc32)OCN(Cc2ccccn2)C1	-0.2	1.2*	4.0	6.8*	6.3	2.0	0.7	8.5*
Cc1nc2ccc(NC(=O)c3cncc(Br)c3)cc2s1	-0.1	-1.7	-0.4	1.1	10.2	1.6	·	·
O=C(N/N=C/c1cc([N+](=O)[O-])ccc1O)c1cccc(N2CCCC2=O)c1	-3.4	-1.7	-0.9	-1.4	-6.0	-4.3	·	·
COc1ccc2cc(CN(CCc3ccccc3)Cc3nnnn3Cc3ccco3)c(=O)[nH]c2c1	2.6	-1.5	0.3	-2.5	0.5	-0.3	·	·
CCCc1nc2c3ccccc3ccn2c1Cc1cccc(Cl)c1	·	0.8	·	6.7*	12.3*	1.7	0.5	7.1*
COC(=O)c1ccc(N2C(c3cccc(OC)c3)=Cc3ccc(F)cc3C2c2c(C)[nH]c3ccccc23)cc1 (stereo not given)	·	-0.3	·	2.6	6.0	0.7	·	·
CCOC(=O)c1nc2ccccc2nc1C	1.1	-1.6	0.8	6.9*	-0.5	-0.2	-0.3	1.6
COc1ccc(NC(=O)Nc2cccc3c2O[C@H](CN(C)C(=O)Nc2c(C)noc2C)[C@@H](C)CN([C@H](C)CO)C3=O)cc1	1.9	-1.2	1.5	7.0*	1.1	-0.1	-0.3	-0.2
CCOC(=O)/C(C#N)=C/c1c[nH]c2ccccc12	5.8	0.4	1.0	9.0*	7.5	0.2	0.1	5.1
COc1ccccc1C(=O)NNC(=O)C1CC=CCC1 (stereo not given)	0.5	4.0*	2.5	7.2*	3.1	0.1	0.1	7.2*
ClC(Cl)(Cl)C1=NCc2nnn(Cc3ccccc3)c2N1	·	-1.4	·	-2.6	0.1	0.6	·	·
CC(C)CNC(=O)C1CCN(Cc2ccc(OCc3ccccc3)cc2)CC1	2.3	-0.2	0.1	7.1*	8.3	-0.2	0.7	2.9
Cc1ccc(C(=O)/C=C/c2c[nH]c3ccccc23)cc1	6.1	0.2	2.2	8.6*	8.0	1.5	0.5	4.2
Cc1ccc(-c2[nH]n3c(=O)c4c(nc3c2C)CCCC4)cc1	6.1	-1.4	-0.5	2.0	1.1	-0.1	·	·
COc1ccc(NC(=O)c2sc(SC)nc2N)cc1	5.6	1.3*	1.1	7.3*	12.8*	1.2	0.6	9.2*
CCCCCN1C(=O)/C(=C/c2c(N3CCc4ccccc4C3)nc3ccccn3c2=O)SC1=S	6.7	0.1	6.0*	6.8*	6.3	1.7	-0.1	5.3
Cc1ccccc1NC(=O)NCCc1ccc(Cl)cc1	1.4	0.3	0.1	0.2	5.3	0.2	·	·
COc1ccccc1C(=O)NNC(=S)Nc1ccccc1	3.9	-0.1	3.2	10.7*	6.6	1.3	0.1	9.0*
SMILES	GAA850 FXN act	ssDAF-12 act	DAX1 inh-1	hcDAF-12 act	hgDAF-12 ag	DAX1 inh-2	LXRb hcDAF ctr	hcDAF12 ag
CC(C)CCN1C(=O)c2ccccc2C1c1nnnn1-c1ccc2c(c1)OCCO2 (stereo not given)	·	-0.9	·	-0.1	1.5	0.8	·	·
O=C(CSc1nnc(-c2ccccc2)n1-c1ccc(Cl)cc1)c1ccccc1Br	·	-0.7	·	-2.3	-1.1	-1.0	·	·
COC(=O)N1C[C@H](Oc2ncccn2)[C@H]2C[C@@H]1c1ccccc1O2	·	-0.7	·	-0.8	1.4	0.0	·	·
Cc1ccc(-c2nc3c4ccccc4ccn3c2CC2CCCCC2)cc1	·	2.5*	·	7.5*	11.0*	1.6	0.1	6.2*
O=C(NCC1CCCO1)c1cc2c(s1)CCC2 (stereo not given)	3.9	-1.9	3.5	7.7*	4.2	2.4	0.3	2.2
O=[N+]([O-])c1cnc2ccccc2c1Sc1ccccc1	·	-0.8	·	2.7	0.6	·	·	·
O=C(CN1C(=O)CSc2ccccc21)N/N=C/c1ccco1	1.4	-0.4	-0.3	-1.8	-0.1	0.0	·	·
C=CCn1c(SCC(=O)Nc2ccc(-c3nc4ccc(C)cc4s3)cc2)nnc1-c1ccncc1	6.9	-0.6	-0.1	7.0*	12.8*	1.9	0.3	2.1
C#CCSc1nnc(C)c(C)n1	3.1	0.0	0.8	0.6	0.2	0.1	·	·
COc1ccc(-c2c(C#Cc3ccsc3)c3cc(Br)ccc3n2C)cc1	1.0	-0.8	0.3	0.6	0.2	-0.4	·	·
O=C(/C=C/c1ccccc1O)c1ccc(Cl)cc1	1.0	0.7	-1.1	6.8*	8.6	0.6	0.0	4.2
